NS3h inh CB: HCV NS3 helicase inhibitors, primary screen, biochemical, fluorescence polarization, ChemBridge library | Hepatitis C virus NS3 helicase | NS3h Cy5-dT15 DNA binding | inhibition, % at 100 µM | 16,000 compounds, 1.6% hits;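 active = inhibition above the average over every tested compound plus 3 SD, cut at about 40% in these data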
Cy5 interf NS3h: Cy5 fluorescence quenchers or enhancers, artefact control for HCV NS3 helicase inhibitor project, biochemical, ChemBridge library, Cy5 readout; Cy5-dT15 DNA with NS3h, fluorescence interference; actives lie on both sides; signal over control mean, under 1 quenches; AID 720488, 2013; fluorescence interference ratio at 100 µM; 16,000 compounds, 6% hits;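 active = compound fluorescence over control fluorescence at most 0.8, a quencher, or at least a set upper limit, an enhancer; inactive = ratio between 0.8 and the set upper limit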
Starred values were filed as active, the others as inactive. Compounds with a hit are over-represented: about 6.9% of the library has one in this group of screens.

SMILES	NS3h inh CB	Cy5 interf NS3h
Cc1ccc(OC(=O)C23CC4CC(CC(C4)C2)C3)c(C)n1	-2	0.83
COc1ccc2oc(=O)c(C(=O)Nc3ccc(C(C)=O)cc3)cc2c1	6	0.93
Cc1ccc(N2C(=O)CC(NCc3cccc(Cl)c3)C2=O)cc1 (stereo not given)	0	1.1
O=C(c1ccccc1)N1CCN(C(=O)c2cnn3c2NC(c2ccc(Br)cc2)CC3C(F)(F)F)CC1 (stereo not given)	17	1.1
COc1ccc(CN2CCN(S(C)(=O)=O)CC2)cc1OCc1ccccc1	5	1
CC(=O)Nc1ccc(C(=O)Nc2ccc([N+](=O)[O-])cc2)cc1	-4	0.74*
COC(C)(C)CNS(=O)(=O)c1ccc(C)cc1	9	0.74*
N#Cc1ccccc1OCC(=O)N/N=C\C=C\c1ccc([N+](=O)[O-])cc1	26	0.58*
O=C(Cc1ccc(F)cc1)NCC1CCCO1 (stereo not given)	4	0.75*
COc1ccc(N(CC(=O)Nc2ccccc2Br)S(C)(=O)=O)c(OC)c1	7	0.98
CCOC(=O)c1cccc(NC(=O)c2ccco2)c1	16	0.68*
COc1ccc(OC)c(N(CC(=O)NCCc2ccc(OC)c(OC)c2)S(=O)(=O)c2ccc(OC)c(OC)c2)c1	7	1
CC(C)c1ccc(C=Nc2ccc(Nc3ccccc3)cc2)cc1	12	0.81
Cc1cn(S(=O)(=O)c2ccc(Cl)cc2)cn1	2	1
Cc1ccc(C(=O)N/C(=C\c2ccc(Cl)cc2)C(=O)NCC(C)C)cc1	41*	0.96
O=C(NCCCN1CCOCC1)/C(=C/c1ccc(-c2cccc(Cl)c2)o1)NC(=O)c1ccccc1	5	0.84
Cc1cccc(C(=O)Nc2nc3ccc(Br)cc3s2)c1	7	1.1
CC(C)(CN1CCN(CC(C)(C)NS(=O)(=O)c2ccccc2)CC1)NS(=O)(=O)c1ccccc1	12	0.92
Cc1ccsc1/C=C1\SC(=N)N(c2ccc3c(c2)OCO3)C1=O	49*	1.5*
COc1ccc(C(=O)c2coc3ccc(O)cc23)cc1	16	1
CC(C)(C)NC(=O)c1cc2nc(-c3ccccc3)cc(C(F)(F)F)n2n1	1	0.57*
CC(=O)Nc1ccc(NC(=O)CCC(=O)O)cc1	-1	0.63*
COc1cc(NC(C)=O)c(Cl)cc1NC(=O)c1ccccc1	4	1
COc1cccc(NC2=C(Cl)C(=O)N(c3cccc(Cl)c3Cl)C2=O)c1	14	0.95
COc1cc(/C=C2/SC(=S)N(c3ccccc3)C2=O)ccc1OC(=O)c1cccc(C)c1	0	0.67*
SMILES	NS3h inh CB	Cy5 interf NS3h
Cc1cc([N+](=O)[O-])ccc1-c1ccc(C(=O)Nc2ccc(-c3nc4ccccc4o3)c(O)c2)o1	-47	0.61*
O=C(O)C1C2C=CC(C3CC23)C1C(=O)Nc1ccc(F)cc1 (stereo not given)	-12	0.69*
O=C1/C(=C/c2ccccc2OCc2ccc([N+](=O)[O-])cc2)SC(=S)N1Cc1ccccc1	11	1.1
COCCNC(=O)c1ccc(Cl)c([N+](=O)[O-])c1	4	1.1
COc1ccc2c(c1)OCC/C2=N/OC(=O)c1cc(OC)c(OC)c(OC)c1	11	1.2*
CCOC(=O)C1=C(C)NC(=O)N(C(C)=O)C1c1ccccc1F (stereo not given)	8	1.1
O=C(/C=C/c1ccccc1)NC(=S)Nc1cccc(C(F)(F)F)c1	-5	1
Cc1cc(C)nc(NS(=O)(=O)c2ccc(NC(=O)c3cc4cc([N+](=O)[O-])ccc4s3)cc2)n1	8	1.1
COc1ccc(Oc2ccc(N)cc2)cc1	-12	0.92
O=C1NC(=S)NC(=O)C1=Cc1ccccc1OCc1ccc([N+](=O)[O-])cc1	30	0.68*
COC(=O)C(Cc1c[nH]c2ccccc12)NC(=O)C(c1ccccc1)c1ccccc1 (stereo not given)	10	1
COCCNC(=O)CN(c1ccc(C)cc1)S(=O)(=O)c1ccc(OC)c(OC)c1	3	1.1
CC(=O)N1c2ccccc2CC(N2CCCCC2)c2ccccc21 (stereo not given)	9	0.76*
O=C(O)CN(c1ccccc1)S(=O)(=O)c1ccccc1[N+](=O)[O-]	2	1
COc1ccc(-c2cc(C(F)(F)F)n3nc(C(=O)Nc4ccccc4C(F)(F)F)cc3n2)cc1	4	1.1
O=C1/C(=C/c2ccccc2OCc2ccc([N+](=O)[O-])cc2)SC(=S)N1c1ccccc1	12	0.75*
COc1cccc(/C=C2/SC(=S)N(CC(=O)O)C2=O)c1O	6	0.98
CCCOc1c(Br)cc(C2C3=C(CC(C)(C)CC3=O)OC3=C2C(=O)CC(C)(C)C3)cc1OC	17	0.97
O=C(/C=C/c1ccc(-c2ccc([N+](=O)[O-])cc2)o1)c1cc2ccccc2o1	3	1

Compound activity from PubChem BioAssay.
